Bioassay records from PubChem.
In the library only some 5.2% were active in any assay of this set; here they are far more common.
Tau fluor cs = counter-screen for tau fibril formation inhibitors; tau K18 P301L Alexa594 fluorescence, heparin fibrillization; 280,000 tested, 0.93% active; Potency, µM (series often up to 57.7 µM), for the others: top-dose activity change, negative = decrease; note: potency is the fitted concentration of half-maximal effect; nearly all actives have a fitted effect of over 55% in size
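Human K18 P301L tau (15 uM unlabeled plus 0.24 uM Alexa 594-labeled, final) in 100 mM sodium acetate pH 7 was mixed with compound and 20 uM heparin and incubated 6 hr at 37 C.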
Tau FP inhib = tau fibrillization inhibition (FP); K18 P301L tau heparin fibrillization, Alexa594 FP, 6 h; 280,000 tested, 0.39% active; Potency, µM (top dose mostly 57.7 µM), without a hit: at the highest dose activity, negative = inhibition, actives largely listed as inhibitors; note: potency is the fitted concentration of half-maximal effect; nearly all actives have a fitted effect of over 55% in size
Target sequence (P10636 561-689 P618L limits assumed): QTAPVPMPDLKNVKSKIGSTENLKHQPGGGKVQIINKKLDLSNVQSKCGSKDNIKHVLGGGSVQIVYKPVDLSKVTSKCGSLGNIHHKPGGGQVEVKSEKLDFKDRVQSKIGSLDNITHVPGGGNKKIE
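Human K18 P301L fragment (15 uM unlabeled plus 0.24 uM Alexa 594-labeled) in 100 mM sodium acetate pH 7 with compound, aggregation induced by 20 uM heparin for 6 hr at 37 C. ThT (30 uM) added for 1 hr, then Alexa 594 FP read.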
Tau fibril ThT = inhibitors of human tau fibril formation, thioflavin T binding. recombinant tau K18 P301L, heparin-induced fibrillization, ThT fluorescence. P10636. 270,000 tested, 2.1% active. Potency, µM (highest dose often 57.4 µM), for the others: at the top dose activity, negative = inhibition, actives largely listed as inhibitors; note: potency is the fitted concentration of half-maximal effect; nearly all actives have a fitted effect of over 55% in size
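Fibril formation assay: tau K18 P301L at 15 uM with trace Alexa 594 label, heparin inducer 20 uM, pH 7 sodium acetate buffer, 37 C for 6 hr; endpoint ThT signal.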
Sfp PPTase inh = Sfp phosphopantetheinyl transferase inhibition; Biochemical Sfp PPTase activity, qHTS; 310,000 tested, 3.5% active; Q9F4F7; Potency, µM, for the others: largest response in the series, negative = inhibition, usual class: inhibitors;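 note: the enzyme is Sfp with the accession as filed and its product quenches rhodamine fluorescence; potency is the fitted concentration of half-maximal effect; 0% = enzyme reaction without inhibitor and -100% = no enzyme wells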
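Fluorescence-quenching assay with 15 nM Sfp, 5 uM rhodamine-CoA and 12.5 uM BHQ-2-labelled ybbR peptide in pH 7.6 Hepes/MgCl2 buffer. Enzyme was pre-incubated with compound for 15 min at room temperature. Rate was taken from the 30-min fluorescence change (525/598 nm).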
FBPA coupling cs = coupling enzyme interference in Giardia aldolase counter-screen. coupling enzyme system counterscreen, AmpLite Red fluorescence. 290,000 tested, 0.67% active. activity change, negative = inhibition, % at 58.2 µM, hits read low. AID 2472; in the data active = activity change below about -30%
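Fluorescence at 525 nm excitation and 598 nm emission measured inhibition of the coupled detection system without aldolase. Compounds (at 57.5 uM final) were preincubated 10 min at room temperature with coupling enzyme reagent before a 20 min substrate/AmpLite Red step.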
Numbers without * were called inactive; ! = repeats disagree; [ ] = another dose, or the depositor's remark. Unless noted, calls come from the whole dose curve; as a rule, active = well fitted curve in the direction sought with a large enough effect; inconclusive = small, poorly fitted or top-dose-only effect, or another doubt; inactive = no such curve, though single readings can be large; an effect the other way counts as inactive or inconclusive. Unless noted, % is set by controls: 0 for no effect and ±100 for the full control effect.

Results for COc1cc(/C=C2\C(=O)NC(=O)N(c3ccccc3)C2=O)cc(OC)c1O ?
Tau fluor cs: -22%; Tau FP inhib: inconclusive; Tau fibril ThT: inconclusive; Sfp PPTase inh: 22µM*; FBPA coupling cs: -33*

Results for CCN1C(=O)/C(=C/c2ccc3c(c2)CCN3CCCCl)C(=O)NC1=S ?
Tau fluor cs: -11%; Tau FP inhib: inconclusive; Tau fibril ThT: 18µM*; Sfp PPTase inh: 45µM*; FBPA coupling cs: 1

Results for Cc1ccccc1N1C(=O)NC(=O)/C(=C\c2cnn(-c3ccccc3)c2)C1=O ?
Tau fluor cs: 4%; Tau FP inhib: -1%; Tau fibril ThT: -9%; Sfp PPTase inh: 25µM*; FBPA coupling cs: -2

How did Cc1cc(N2CCCC2)ccc1C=C(C#N)C#N do in these assays?
Tau fluor cs: -7%; Tau FP inhib: -19%; Tau fibril ThT: -14%; Sfp PPTase inh: 12%; FBPA coupling cs: -2

What do the screens show for `Cc1ccc(NC(=O)Cn2c(=O)oc3cc(S(=O)(=O)N4CCCCCC4)ccc32)cc1Cl`?
Tau fluor cs: -10%; Tau FP inhib: inconclusive; Tau fibril ThT: 6%

Results for O=C(O)Cn1cc(C=C2C(=O)NC(=O)NC2=O)c2ccccc21 ?
Sfp PPTase inh: 4%; FBPA coupling cs: -2

Results for Cc1ccc(/C=C2\C(=O)NC(=O)N(CCc3ccc(F)cc3)C2=O)s1 ?
Tau fluor cs: -19%; Tau FP inhib: -10%; Tau fibril ThT: inconclusive; Sfp PPTase inh: -11%; FBPA coupling cs: 3

How did CN(C)c1ccc2c(c1)N=C(c1ccco1)OP2(=S)N1CCOCC1 (centres undefined) do in these assays?
Tau fluor cs: -16%; Tau FP inhib: -6%; Tau fibril ThT: inconclusive; Sfp PPTase inh: 14µM*; FBPA coupling cs: -6

What do the screens show for `CC1CCC2C(C)C(=O)OC3OC4(C)CCC1C32OO4` (centres undefined)?
Tau fluor cs: -13%; Tau FP inhib: -18%; Tau fibril ThT: -6%; Sfp PPTase inh: 89µM*!; FBPA coupling cs: 2

Results for Cc1sc(-n2c(C)cc(C=C3C(=O)NC(=O)NC3=O)c2C)c(C#N)c1C ?
Tau fluor cs: -1%; Tau FP inhib: 1%; Tau fibril ThT: 2%; Sfp PPTase inh: 50µM*; FBPA coupling cs: -12

Results for Cc1cccc(-n2c(O)c(/C=N/Nc3nc4c(c(=O)n(C)c(=O)n4C)n3C)c(=O)[nH]c2=S)c1 ?
Tau fluor cs: inconclusive; Tau FP inhib: inconclusive; Tau fibril ThT: 13µM*; Sfp PPTase inh: 56µM*; FBPA coupling cs: -5

Results for CN1C(=O)C(=Cc2ccc(N3CCOCC3)o2)C(=O)N(C)C1=S ?
Tau fluor cs: 0%; Tau FP inhib: 1%; Tau fibril ThT: inconclusive; Sfp PPTase inh: 6%; FBPA coupling cs: -2

What do the screens show for `Cc1cc(/C=C2\C(=O)NC(=O)N(c3cccc(F)c3)C2=O)c(C)n1-c1ccc(C(=O)O)c(Cl)c1`?
Sfp PPTase inh: -26%; FBPA coupling cs: -2

Results for c1ccc(-c2nc(N3CCOCC3)s[n+]2-c2ccccc2)cc1 ?
Tau fluor cs: -7%; Tau FP inhib: 1%; Tau fibril ThT: inconclusive; Sfp PPTase inh: 7.9µM*; FBPA coupling cs: 2

How did C=CCNC(=O)c1c(N)n(CCN2CCOCC2)c2nc3ccccc3nc12 do in these assays?
Tau fluor cs: inconclusive; Tau FP inhib: 8%; Tau fibril ThT: inconclusive; Sfp PPTase inh: -12%; FBPA coupling cs: -17

Results for CC1=C2C(=CO[C@H](C)[C@H]2C)C(=O)C(C(=O)O)=C1O ?
Tau fluor cs: -27%; Tau FP inhib: -5%; Tau fibril ThT: inconclusive; Sfp PPTase inh: -10%; FBPA coupling cs: -30

What do the screens show for `c1nc[n]([Sn]([CH]2CCCCC2)([CH]2CCCCC2)[CH]2CCCCC2)n1`?
Sfp PPTase inh: inconclusive; FBPA coupling cs: 1

Results for N#CC(C#N)=Cc1ccc([N+](=O)[O-])c(O)c1 ?
Tau fluor cs: inconclusive; Tau FP inhib: inconclusive; Tau fibril ThT: 25µM*; Sfp PPTase inh: 35µM*; FBPA coupling cs: -28

How did CCN(CC)C(=O)c1ccc(NC(=O)CCn2nc(-c3ccc(Cl)cc3)c3ccccc3c2=O)cc1 do in these assays?
Tau fluor cs: -25%; Tau FP inhib: -13%; Tau fibril ThT: inconclusive

What do the screens show for `Cc1ccc2c(c1)=C/C(=C\c1c(O)[nH]c(=S)[nH]c1=O)C(=O)N=2`?
Tau fluor cs: -13%; Tau FP inhib: inconclusive; Tau fibril ThT: inconclusive; Sfp PPTase inh: 7.1µM*; FBPA coupling cs: -16

What do the screens show for `Cc1ccc(/C=C2\C(=O)NC(=O)N(Cc3ccccc3Cl)C2=O)o1`?
Tau fluor cs: 3%; Tau FP inhib: 1%; Tau fibril ThT: inconclusive; Sfp PPTase inh: 71µM*; FBPA coupling cs: 1

How did CN1C(=O)/C(=C/c2ccc(Cl)s2)C(=O)NC1=S do in these assays?
Sfp PPTase inh: 13µM*; FBPA coupling cs: -1

Results for COc1ccc(CC(=O)N(CCN(C)C)CC2CCCN(Cc3ccccc3F)C2)cc1 (centres undefined) ?
Sfp PPTase inh: 15%; FBPA coupling cs: -1

Results for COc1ccc(Cc2nccc3cc(OC)c(OC)cc23)cc1OC ?
Tau fluor cs: -12%; Tau FP inhib: -7%; Tau fibril ThT: inconclusive; Sfp PPTase inh: -9%; FBPA coupling cs: -32*!

How did O=C1NC(=O)N(c2ccccc2)C(=O)/C1=C/C=C/c1ccco1 do in these assays?
Sfp PPTase inh: 32µM*; FBPA coupling cs: 3

What do the screens show for `Cc1noc(C)c1C(=O)N1CCC[C@@]2(CCN(CC(C)C)C2)C1`?
Sfp PPTase inh: 24%; FBPA coupling cs: 2

How did CC(Cc1ccc(C(C)(C)C)cc1)CN1CCCCC1 (centres undefined) do in these assays?
Sfp PPTase inh: 4%; FBPA coupling cs: 1

How did COc1ccc(/C=N\N=C(N)N)cc1 do in these assays?
Tau fluor cs: 5%; Tau FP inhib: 10%; Tau fibril ThT: 12%; Sfp PPTase inh: 13%; FBPA coupling cs: 1

What do the screens show for `COc1ccc2c(c1)CCC1[C@@H]2CCC2(C)[C@@H](NCCCCCCN3C(=O)C=CC3=O)CC[C@@H]12` (some centres undefined)?
Tau fluor cs: -19%; Tau FP inhib: -13%; Tau fibril ThT: inconclusive; Sfp PPTase inh: -26%; FBPA coupling cs: 3

Results for O=C(O)c1ccc(-c2ccc3cc(C45CC6CC(CC(C6)C4)C5)c(O)cc3c2)cc1 ?
Sfp PPTase inh: inconclusive; FBPA coupling cs: -10

Results for CN(C(=O)Cc1ccc(Cl)c(Cl)c1)C(CN1CCCC1)c1cccc(N=C=S)c1 (centres undefined) ?
Tau fluor cs: inconclusive; Tau FP inhib: inconclusive; Tau fibril ThT: inconclusive; Sfp PPTase inh: 45µM*

What do the screens show for `CC1COC2=C1C(=O)C(=O)c1c2ccc2c1CCCC2(C)C` (centres undefined)?
Tau fluor cs: inconclusive; Tau FP inhib: inconclusive; Tau fibril ThT: 13µM*; Sfp PPTase inh: inconclusive; FBPA coupling cs: -36*
